Test results published in PubChem BioAssay AID720641 (ICCB-Longwood Screening Facility, Harvard Medical School, 2013).
Out of some 170,000 compounds screened, about 900 (0.53%) were called active.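 The calls were made as follows: active = relative growth at most 50% at the other temperature and 20+ points below 30 °C, or under 10% at both; inactive = the rest, inconclusive results apart.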 Many of the other results were omitted from the sample, so actives are more common in it than they were.

Experiment: S. aureus growth inhibition at 42 and 30 °C, primary screen, LtaS inhibitor project, RN4220, two temperatures (AID 720641)
Details: OD600, 20 h, 42 °C, stronger effect = lower value

SMILES | relative growth | relative growth (measured here: growth at 30 °C) [%]
CSc1nnc(NC(=O)c2nc(S(=O)(=O)Cc3ccc(F)cc3)ncc2Cl)s1 | 93.7% (inactive) | 90.3
O=C(OCCN1CCCCC1)c1cccc(COc2ccc3ccccc3c2)c1 | 102% (inactive) | 83
O=C(CCCN1C(=O)CSc2ncccc21)N1CCCCC1 | 98.9% (inactive) | 84.5
O=C(CSc1ccccn1)Nc1cc(C(F)(F)F)cc(C(F)(F)F)c1 | 112% (inactive) | 86.3
Cc1cccc(Nc2cc(C)nc(-n3nc(C)cc3C)n2)c1 | -0.22% (active) | -0.24
CCOC(=O)c1cc2n(c1N)-c1ccccc1C2=O | 85.9% (inactive) | 71.7
Cc1cccc(OC(=O)Nc2ccccc2)c1 | 102% (inactive) | 91.2
COc1ccc(-c2csc3ncnc(NCCSCc4ccco4)c23)cc1 | 67.1% (inactive) | 66.9
COC(=O)c1ccc(NS(=O)(=O)c2cc(C(=O)OC)n(C)c2)cc1 | 106% (inactive) | 88
Cc1cc(C)c(NC(=O)C2CC3c4ccccc4C2C2C=CC=CC32)c(C)c1 (stereo not drawn) | 123% (inactive) | 88.2
COC(=O)c1ccc2c(c1)NC(=O)C(C)N2 (stereo not drawn) | 95.5% (inactive) | 65.5
Cc1ccccc1-c1nc(CS(=O)(=O)CC(=O)NC(C)c2ccccc2)c(C)o1 (stereo not drawn) | 101% (inactive) | 105
CC(C)Oc1ccc(C(=O)Nc2ccnn2C2CCCCC2)cc1 | 105% (inactive) | 98.1
COC(=O)c1scc2c(N3CCCCC3)cc(C(F)(F)F)nc12 | 90.2% (inactive) | 95.5
Cc1cc(NC(=O)c2cc3ccc4cccnc4c3[nH]2)no1 | 108% (inactive) | 92.6
Oc1ccc(-n2cccc2)cc1 | 84.2% (inactive) | 92.9
CC(Sc1ncnc2ccccc12)C(=O)Nc1cccc(C(F)(F)F)c1 (stereo not drawn) | 115% (inactive) | 80.8
Nc1cc(C(F)(F)F)ccc1-n1cccn1 | 92.8% (inactive) | 95.4
CCCCNC(=O)c1cc(-c2ccc(Cl)c(Cl)c2)on1 | 100% (inactive) | 88
CCNS(=O)(=O)c1ccc(NC(=O)Nc2cccc(C(F)(F)F)c2)cc1 | 98.8% (inactive) | 83.1
CC(C)(C)C(=O)OCC(=O)Nc1ccccc1 | 124% (inactive) | 92.1
C=CCn1c(SCC(=O)Nc2sc(C(=O)OC)c(C)c2C(=O)OC)nc2ccccc21 | 103% (inactive) | 90.4
CCOc1ccc(C(=O)NN)cc1 | 77.2% (inactive) | 80.8
Oc1ccc(-c2cccc(-c3ccc(O)cc3)c2)cc1 | 97.5% (inactive) | 59.9
N#C/C(=C\c1ccccc1F)c1ccccc1 | 110% (inactive) | 92.3
CCCNS(=O)(=O)c1ccc(N2CCCCS2(=O)=O)cc1 | 101% (inactive) | 93.7
Cc1ccc(OC(=O)c2cc3ccccc3o2)cc1 | 0.01% (active) | -0.88

SMILES | relative growth | relative growth (measured here: growth at 30 °C) [%]
CN(C(=O)c1cccnc1Cl)C1CCS(=O)(=O)C1 (stereo not drawn) | 115% (inactive) | 88.3
CN1CCC(N(C)C(=O)Nc2c[nH]c3ccccc23)CC1 | 3.18% (active) | 6.3
Cc1ccc(CNC(=O)c2ccc(CS(=O)Cc3cccc(Cl)c3)o2)cc1 (stereo not drawn) | 116% (inactive) | 82.8
CC(C)(C)c1cc(Cl)c(O)c(NC(=O)c2cncc(Br)c2)c1 | 112% (inactive) | 87.7
CCn1c(SCc2c(C)noc2C)nc2cc(S(=O)(=O)N3CCOCC3)ccc21 | 63.8% (inactive) | 94
Cc1oc2c(c1C(=O)NC(C)c1ccccc1)C(=O)c1ccccc1C2=O (stereo not drawn) | 9.3% (active) | 14
CC(C)C(C(=O)O)n1c(=S)[nH]c2ccccc2c1=O (stereo not drawn) | 77.7% (inactive) | 94.8
CCOC(=O)CCSc1ccccn1 | 0.28% (active) | -0.27
O=C(Nc1ccc(Cl)c(Cl)c1)Nc1ccnn1C1CCCCC1 | -0.5% (active) | -0.69
CCOc1ccc(CNC(=O)c2ccc(CS(=O)c3ccccc3)o2)cc1 (stereo not drawn) | 101% (inactive) | 79.9
O=S(=O)(Cc1ccccc1)CC(O)COc1ccc(OC(F)(F)F)cc1 (stereo not drawn) | 102% (inactive) | 85
COc1ccc(C2=NC(C)(C)N(CC(=O)Nc3ccccc3)C2=O)cc1 | 115% (inactive) | 93.8
CC(Oc1ccccc1)C(=O)N[C@@H]1C(=O)N2[C@@H]1SC(C)(C)[C@@H]2C(=O)O (stereo partly drawn) | -1.13% (active) | -0.8
O=C(NCCSc1ccccc1)c1cccnc1Oc1ccccc1 | 115% (inactive) | 76.2
CCN(Cc1ccccc1)C(=O)c1cc2sccc2n1Cc1ccccc1 | 108% (inactive) | 88.4
CC1=CC(=O)C=CC1=N/C(=N\S(=O)(=O)c1ccc(C)cc1)c1ccccc1 | 104% (inactive) | 57.7
CCCCN(CC)S(=O)(=O)c1ccc(C(=O)Nc2nnc(-c3ccc(Cl)s3)o2)cc1 | 0.22% (active) | 0.29
COC(=O)c1ccc(C)c(NS(=O)(=O)c2ccc3c(c2)c(=O)sn3C)c1 | 0.12% (active) | 0.2
CC1CCN(C(=O)COc2ccc(-c3nn(C)c(=O)c4ccccc34)cc2)CC1 | 86.8% (inactive) | 89.7
Cc1ccc(-c2nc3ccccn3c2Nc2c(C)cccc2C)o1 | 1.59% (active) | 1.66
NC(=O)C1CCN(C(=O)CSc2ccc3ccccc3c2)CC1 | 84.3% (inactive) | 94.8
O=C(NCC12CC3CC(CC(C3)C1)C2)c1cc(-c2ccccc2O)no1 | 105% (inactive) | 101
Cc1ccc(NC(=O)c2nc(S(=O)(=O)Cc3cccc(C)c3)ncc2Cl)cc1 | 8.42% (active) | 21.7
Cc1ccc(NC(=O)CC2SC(=Nc3ccc(S(N)(=O)=O)cc3)NC2=O)cc1 (stereo not drawn) | 100% (inactive) | 94.2
O=C(Oc1ccc(Cl)cc1)c1csc(C2COc3ccccc3O2)n1 (stereo not drawn) | 92.8% (inactive) | 92.7
Cc1ccc(CNCc2cccn2-c2sc(C)c(C)c2C(=O)O)cc1 | 87.6% (inactive) | 76.5
CC(=O)Nc1nc(C)c(Cc2ccccc2)c(=O)[nH]1 | 106% (inactive) | 86.1
